DRD3 antagonist: D3 dopamine receptor (human) antagonism. P35462. D3R cells, DiscoveRx beta-arrestin luminescence, antagonist mode; active compounds read low. max response, negative = inhibition, %. actives 2.5% (n = 360,000); in the data active = max response below about -50%; inconclusive = no clear call, values can overlap the other calls; note: % is set by controls: 0 for no effect and ±100 for the full control effect
Target sequence (P35462 whole entry, looked up): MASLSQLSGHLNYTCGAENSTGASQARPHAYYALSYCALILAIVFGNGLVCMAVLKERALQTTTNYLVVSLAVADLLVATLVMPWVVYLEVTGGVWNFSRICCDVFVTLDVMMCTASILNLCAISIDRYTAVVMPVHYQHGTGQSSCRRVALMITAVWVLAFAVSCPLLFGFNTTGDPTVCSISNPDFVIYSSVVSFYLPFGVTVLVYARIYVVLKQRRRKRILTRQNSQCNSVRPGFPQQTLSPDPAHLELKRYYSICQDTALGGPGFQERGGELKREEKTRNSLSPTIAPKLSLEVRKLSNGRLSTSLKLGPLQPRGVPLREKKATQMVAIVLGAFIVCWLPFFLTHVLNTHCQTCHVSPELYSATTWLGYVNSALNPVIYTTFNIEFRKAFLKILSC
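Cells expressing the human receptor were seeded at 1500 cells/well, incubated overnight at 37 degrees C in 5% CO2, then exposed to library compounds with dopamine controls for 90 minutes at 37 degrees C before luminescent detection.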
KB-V1 MDR tox: KB-V1 MDR subline cytotoxicity; Potency, µM (highest dose often 46.1 µM), actives largely listed as cytotoxic; KB-V1 MDR cells viability, CellTiter-Glo, 72 h; actives 3.4% (n = 400,000); AID 1347076; note: potency is the fitted concentration of half-maximal effect; % is set by controls: 0 for no effect and ±100 for the full control effect; nearly all actives have a fitted effect of over 60% in size
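Cells of the MDR subline KB-V1 are plated, dosed with compound at multiple concentrations, and incubated 72 h at 37 degrees C; CellTiter-Glo is then added and luminescence read after 10 min.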
DRD3 agonist: activates the human D3 dopamine receptor; D3R DiscoveRx beta-arrestin cells, luminescence, 90 min; actives 0.58% (n = 410,000); max activation, %; AID 652048; in the data active = max activation above about 30%; note: 0% is about no effect
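Agonist-mode cell screen: cells plated at 1500/well and incubated overnight at 37 °C, then exposed to library compounds for 90 min at 37 °C. Detection reagent was added for 30–60 min at room temperature, and luminescence was read.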
MCF10A rereplic: induces DNA re-replication in MCF 10a normal breast cells; MCF 10A DNA re-replication, Hoechst nuclear intensity, 48 h; Potency, µM (titrated, usually from 46.1 µM), without a hit: top-dose activity, positive = re-replication, actives largely listed as activators; actives 2.9% (n = 350,000); AID 624296; note: potency is the fitted concentration of half-maximal effect; % of control where 0% means no effect; nearly all actives have a fitted effect of over 50% in size
KB-3-1 cytotox: kills parental KB-3-1 adenocarcinoma cells. KB-3-1 viability, CellTiter-Glo ATP luminescence, 72 h. Potency, µM (titrated, usually from 46.1 µM), hits mostly cytotoxic. actives 1.4% (n = 400,000); note: potency is the fitted concentration of half-maximal effect; % is set by controls: 0 for no effect and ±100 for the full control effect; nearly all actives have a fitted effect of over 60% in size
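Screening of KB-3-1 cells (DMEM, 10% FBS, phenol-red free) ran from lowest to highest compound concentration; after 72 h at 37 °C viability was read luminescently and curves fitted.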
SW480 rereplic: DNA re-replication induction in SW480 cells; SW480 DNA re-replication, Hoechst DNA content imaging, 48 h; Potency, µM (titrated, usually from 46.1 µM), inactives show at the highest dose re-replication activation, actives largely listed as activators; actives 1.8% (n = 340,000); note: potency is the fitted concentration of half-maximal effect; % of control where 0% means no effect; nearly all actives have a fitted effect of over 55% in size
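Image-based read-out: total Hoechst fluorescence of nuclei (405 nm excitation, 500-530 nm emission), with hits raising the fraction of high-intensity nuclei. SW480 colon cells incubated 48 hr with compounds at 37 C.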
Numbers without * were called inactive; i = inactive; ? = inconclusive; nt = no result shown; [ ] = dose if it differs, or a comment. In the library only some 8.9% were active in any assay of this set; here they are far more common. Unless noted, calls come from the whole dose curve; as a rule, active = well fitted curve in the direction sought with a large enough effect; inconclusive = small, poorly fitted or top-dose-only effect, or another doubt; inactive = no such curve, though single readings can be large; an effect the other way counts as inactive or inconclusive.

SMILES	DRD3 antagonist	KB-V1 MDR tox	DRD3 agonist	MCF10A rereplic	KB-3-1 cytotox	SW480 rereplic
O=C(NCCC1=CCCCC1)C1CCCN(S(=O)(=O)c2ccccc2)C1 (stereo not drawn)	15	9.2µM*	1	?	i	21%
Cc1ccc(-c2nnc(-c3cccc(NC(=O)c4cccs4)c3)o2)cc1	5	12µM*	11	10%	i	0%
Cc1cc2c(cc1S(=O)(=O)Nc1cccc(Cl)c1C)n(C)c(=O)c(=O)n2C	nt	?	6	nt	i	nt
COc1cccc(COC(=O)c2ccc(-c3nnn(Cc4cccc(OC)c4)n3)cc2)c1	nt	i	0	nt	i	nt
O=c1c2ccccc2ncn1-c1ccc(Br)cc1[N+](=O)[O-]	-12	i	4	?	i	5.8µM*
Cc1cc(C(=O)COc2ccc(-c3nnco3)cc2)c(C)n1Cc1ccccc1	-16	2.9µM*	-6	15%	16µM*	0%
Cc1ccc(S(=O)(=O)NNC(=O)c2cc(C)cs2)cc1	-19	i	-9	0%	i	-9%
O=C(c1ccc(Cl)cc1)c1ccc(OCC(=O)N2CCOCC2)cc1	-11	18µM*	0	9%	i	-1%
CC1CC(C)CN(CCCSc2ccccc2)C1 (stereo not drawn)	-51*	?	-10	27%	i	5%
COCCNC(=O)c1cc2oc3ccccc3c2n1C	-17	23µM*	-1	8%	i	-4%
CC(O)(c1ccccc1)c1nc(/C=C/c2ccccc2)cs1 (stereo not drawn)	-62*	i	-16	nt	i	nt
CCOc1ccc(N(CC(=O)N2CCN(c3ccc(F)cc3)CC2)S(=O)(=O)c2c(C)noc2C)cc1	10	i	1	-1%	i	23µM*
COc1cc(OC)cc(C(=O)Nc2ccc3oc(-c4ccc(Cl)cc4)nc3c2)c1	nt	i	3	nt	i	nt
Cc1ccsc1/C=N/NC(=O)c1c[nH]c2ccccc12	-51*	i	-1	8%	i	3%[9.22 µM]
O=C(C1CCCCC1)N1CCCC(c2nc(-c3ccc(F)cc3)no2)C1 (stereo not drawn)	10	21µM*	7	26%	i	-4%
CC(C)Cn1c(SCc2cccc(F)c2)nc2ccsc2c1=O	nt	?	-6	nt	i	nt
COc1cc(/C=C/C(=O)OCC(=O)N2c3ccccc3NC(=O)C2(C)C)cc(OC)c1OC	56	?	13	10%	?	-1%
C[N+]1(CC(=O)c2ccc(-c3ccccc3)cc2)CCOCC1	nt	i	nt	nt	i	nt
CC(C)C(=O)NC(=S)Nc1c(Cl)ccc2nsnc12	0	i	22	18µM*	i	-12%
c1ccc(COC2COC3C(OCc4ccccc4)COC23)cc1 (stereo not drawn)	21	i	2	10%	i	-1%
CCOC(=O)c1c(NC(=O)/C=C/c2ccccc2)sc2c1CCCC2	nt	?	8	nt	i	nt
COC(=O)C1=C(C(=O)OC)SC2(S1)C(C(=O)OC)=C(C(=O)OC)SC1=C2c2cc(C)cc(C)c2NC1(C)C	-78*	i	-6	3%	i	19%
c1ccc(-c2csc(=Nc3cccnc3)n2CC2CCCO2)cc1 (stereo not drawn)	6	?	5	?	i	-2%
Cc1cccc(COCCN2CCN(S(=O)(=O)c3ccccc3)CCC2=O)c1	13	i	-3	-23%	i	3%
COCCCNC(=O)CCCN1C(=O)CCn2nc(-c3cn(C)c4ccccc34)cc21	nt	i	-2	nt	i	nt
SMILES	DRD3 antagonist	KB-V1 MDR tox	DRD3 agonist	MCF10A rereplic	KB-3-1 cytotox	SW480 rereplic
O=C1/C(=C/c2ccncc2)Cc2ccccc21	-5	i	1	-10%	i	-2%
Cc1ccc(-n2nnnc2-c2ccccc2Br)cc1	-5	i	1	5%	i	16%
Cc1cc(Oc2ccccc2)nc(-c2ccccc2)n1	-21	i	3	-6%	i	-8%
O=C(Nc1cccc(C(=O)O)c1)/C(=C\c1ccc2c(c1)OCO2)NC(=O)c1ccco1	9	i	5	0.58µM*	i	-18%
C=CCn1c(N2CCCCCC2)nc2c1c(=O)n(C)c(=O)n2C	22	16µM*	23	0%	i	-9%
CC(C)(C)c1ccc(C(=O)N2CCC(=O)N(C(COCc3ccccc3)Cc3ccccc3)CC2)cc1 (stereo not drawn)	5	?	12	21µM*	?	?
O=C(NCc1ccccc1)c1ccc(-c2ccccc2C(F)(F)F)o1	-56*	i	-90	?	i	-6%
CCCNC(=O)C1CC(c2ccc(C(F)(F)F)cc2)=NO1 (stereo not drawn)	-14	i	38*	17%	i	2%
COC(=O)[C@H](CC(C)C)NS(=O)(=O)NC(=O)OC(C)(C)C	nt	i	nt	nt	i	nt
Cc1ccc(C(C)(C)C)c(OCCOCCN2CCCC2)c1	-54*	?	-30	?	i	0%
CN1/C(=C\C(=O)c2cccnc2)C(C)(C)c2ccccc21	17	?	-3	16%	i	?
Cc1ccc(C)c(S(=O)(=O)Nc2ccc3cn[nH]c3c2)c1	-3	i	-4	1%	i	0%
CN(CC(=O)Nc1ccccc1Cl)C(=O)CN1C(=O)C2CC=CCC2C1=O (stereo not drawn)	4	i	3	1%	i	16%
CCOC(CNC(=O)Cn1nc(C)c2ccccc21)OCC	-8	i	4	0.73µM*	?	-38%
COc1cc(OC)cc(C(=O)OC/C(O)=C(\C#N)c2nc3ccccc3[nH]2)c1	0	i	8	21µM*	i	?
CCOC(=O)SC1=N/C(=C\c2ccc(N(C)C)cc2)C(=O)S1	-54*	i	-45	-3%	i	7%
Cc1nc2sc(C(=O)Nc3ccccc3Cc3ccccc3)c(C)c2c(=O)[nH]1	6	?	3	5.8µM*	i	-7%
Cc1sc2ccccc2[n+]1CCC[n+]1c(C)sc2ccccc21	nt	i	nt	nt	i	nt
Cc1sc(NC(=O)C2CCCO2)c(C#N)c1C (stereo not drawn)	9	i	-14	-5%	i	-8%
CN1CCN(C(=O)c2ccc(CN3CCOCC3)cc2)CC1	11	i	-1	13%	i	-2%
CCC(=O)N1CCc2cc(S(=O)(=O)NC(C(=O)NCc3ccccc3)C(C)C)ccc21 (stereo not drawn)	-77*	i	-4	1%	i	1%
